Source: the supplement of paper PMC10849652
Of roughly 7,900 targets only a part is listed; those with a hit were picked by preference. About 0.6% of all pairs of compound and target were hits. A number with no mark means an inactive call.

What was measured:
Assay in all cases: log2 fold change, soluble protein after heating vs DMSO (PISA); higher = thermal stabilisation; K562 cells, 10 uM, 30 min; active = over 0.2 and 3.5 SD of the protein, either way, in both replicates (recomputed)
[1] = compound: CC1=C(C=C(C=C1)NC(=O)C2=CC(=CC=C2)C(C)(C)C#N)NC3=CC4=C(C=C3)N=CN(C4=O)C
In short: (§1)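 For each measurement, 10 μM compound was applied for 30 min to K562 cells at 2×10^6 cells/mL. Aliquots were heated for 3 min across 48°C-58°C, pooled, and extracted in PBS with 0.5% NP-40 at 4°C; the supernatant after 21,000xg for 90 min was soluble protein. This was quantified by TMTpro 16plex LC-MS/MS with channel sums equalised, and thermal stability was reported relative to control samples from duplicates, on a log2 fold-change scale.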

[2] = compound: CC1=C(C=C(C=C1)NC(=O)C2=CC(=CC=C2)N(C)C)NC(=O)C3=CC=C(C=C3)O
In short: as §1

[3] = compound: CC1=CC=C(C=C1)SC2=C3C=C(SC3=CN=C2)C(=O)N
In short: as §1

[4] = compound: CC1=NC(=CC=C1)C2=C(N=C(N2)C(C)(C)C)C3=CC4=NC=CN=C4C=C3
In short: as §1

Nexturastat A = compound: CCCCN(Cc1ccc(C(=O)NO)cc1)C(=O)Nc1ccccc1 [Nexturastat A]
In short: as §1

vemurafenib = compound: CCCS(=O)(=O)Nc1ccc(F)c(C(=O)c2c[nH]c3ncc(-c4ccc(Cl)cc4)cc23)c1F [vemurafenib]
In short: as §1

[5] = compound: CCCS(=O)(=O)Nc1ccc(F)c(C(=O)c2c[nH]c3ncc(Cl)cc23)c1F
In short: as §1

[6] = compound: CCCc1cc(C)[nH]c(=O)c1CNC(=O)c1cc(-c2ccnc(N3CCN(C)CC3)c2)cc2c1cnn2C(C)C
In short: as §1

givinostat = compound: CCN(CC)Cc1ccc2cc(COC(=O)Nc3ccc(C(=O)NO)cc3)ccc2c1 [givinostat]
In short: as §1

barasertib = compound: CCN(CCCOc1ccc2c(Nc3cc(CC(=O)Nc4cccc(F)c4)[nH]n3)ncnc2c1)CCOP(=O)(O)O [barasertib]
In short: as §1

[7] = compound: CC[C@@H]1C(=O)N(C)c2cnc(Nc3ccc(C(=O)NC4CCN(C)CC4)cc3OC)nc2N1C1CCCC1
In short: as §1

volasertib = compound: CC[C@@H]1C(=O)N(C)c2cnc(Nc3ccc(C(=O)N[C@H]4CC[C@H](N5CCN(CC6CC6)CC5)CC4)cc3OC)nc2N1C(C)C [volasertib]
In short: as §1

[8] = compound: CC[C@H](C)N1C=C(C2=C(C=C(C=C21)C3=CN=C(C=C3)N4CCNCC4)C(=O)NCC5=C(C=C(NC5=O)C)C)C
In short: as §1

epoxomicin = compound: CC[C@H](C)[C@@H](C(=O)N[C@@H]([C@@H](C)O)C(=O)N[C@@H](CC(C)C)C(=O)[C@]1(CO1)C)NC(=O)[C@H]([C@@H](C)CC)N(C)C(=O)C [epoxomicin]
In short: as §1

[9] = compound: CCn1c(C(=O)N(C2CC2)C2CC2)cc2c3c(ncn3C)c(Nc3cc(C)n(C)n3)nc21
In short: as §1

[10] = compound: CCn1cc(-c2ccnc3[nH]c(-c4cccc(CN(C)C)c4)cc23)c(-c2ccc(NC(=O)N(C)C)cc2)n1
In short: as §1

[11] = compound: CN(C)CC(=O)Nc1ccc2[nH]c(=O)c3ccccc3c2c1
In short: as §1

rosiglitazone = compound: CN(CCOC1=CC=C(C=C1)C[C@H]2C(=O)NC(=O)S2)C3=CC=CC=N3 (racemic) [rosiglitazone]
In short: as §1

[12] = compound: CN1C2=C(C3=C1C(=O)N(N=C3)CC4=CC(=CC=C4)N)SC(=C2)S(=O)C
In short: as §1

[13] = compound: CN1CCC(CNc2ccc3ncc(-c4cccc(OC(F)(F)F)c4)n3n2)CC1
In short: as §1

UniProt O00217, sequence (O00217 whole entry, looked up): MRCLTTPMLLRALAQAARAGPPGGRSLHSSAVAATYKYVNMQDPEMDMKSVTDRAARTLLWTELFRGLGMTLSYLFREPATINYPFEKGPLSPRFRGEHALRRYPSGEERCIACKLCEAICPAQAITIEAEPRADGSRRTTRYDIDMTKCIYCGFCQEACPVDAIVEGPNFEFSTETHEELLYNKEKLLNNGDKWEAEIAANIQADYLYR
UniProt O95169, sequence (O95169 whole entry, looked up): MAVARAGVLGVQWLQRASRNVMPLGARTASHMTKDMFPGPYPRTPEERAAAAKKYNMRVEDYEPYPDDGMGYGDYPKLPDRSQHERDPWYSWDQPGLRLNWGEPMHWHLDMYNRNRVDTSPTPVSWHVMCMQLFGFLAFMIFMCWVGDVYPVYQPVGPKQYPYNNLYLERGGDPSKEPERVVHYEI
UniProt Q9UI09, sequence (Q9UI09 whole entry, looked up): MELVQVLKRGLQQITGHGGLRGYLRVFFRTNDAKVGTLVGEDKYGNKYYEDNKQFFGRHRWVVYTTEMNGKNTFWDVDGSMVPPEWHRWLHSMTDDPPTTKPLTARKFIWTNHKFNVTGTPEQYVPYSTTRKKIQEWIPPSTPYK
UniProt Q14978, sequence (Q14978 whole entry, looked up): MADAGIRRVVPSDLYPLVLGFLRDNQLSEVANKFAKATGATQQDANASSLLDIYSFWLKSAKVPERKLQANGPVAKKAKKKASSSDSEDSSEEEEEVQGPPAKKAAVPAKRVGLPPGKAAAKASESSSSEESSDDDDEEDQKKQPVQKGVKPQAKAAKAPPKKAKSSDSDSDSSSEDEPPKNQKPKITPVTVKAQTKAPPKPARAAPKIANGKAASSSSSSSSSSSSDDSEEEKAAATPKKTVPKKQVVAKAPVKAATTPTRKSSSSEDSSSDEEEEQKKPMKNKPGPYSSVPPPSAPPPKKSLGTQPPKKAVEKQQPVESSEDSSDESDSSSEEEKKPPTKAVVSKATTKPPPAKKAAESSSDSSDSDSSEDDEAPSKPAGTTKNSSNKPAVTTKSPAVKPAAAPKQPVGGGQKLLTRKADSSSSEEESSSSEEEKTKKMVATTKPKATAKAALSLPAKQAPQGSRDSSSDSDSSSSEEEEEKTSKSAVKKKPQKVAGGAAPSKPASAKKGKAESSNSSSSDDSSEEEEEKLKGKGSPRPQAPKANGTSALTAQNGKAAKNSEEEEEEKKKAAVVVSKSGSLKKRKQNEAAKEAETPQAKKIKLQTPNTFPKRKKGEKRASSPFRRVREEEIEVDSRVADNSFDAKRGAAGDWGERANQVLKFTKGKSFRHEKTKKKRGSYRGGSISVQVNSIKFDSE
UniProt Q7L1V2, sequence (Q7L1V2 whole entry, looked up): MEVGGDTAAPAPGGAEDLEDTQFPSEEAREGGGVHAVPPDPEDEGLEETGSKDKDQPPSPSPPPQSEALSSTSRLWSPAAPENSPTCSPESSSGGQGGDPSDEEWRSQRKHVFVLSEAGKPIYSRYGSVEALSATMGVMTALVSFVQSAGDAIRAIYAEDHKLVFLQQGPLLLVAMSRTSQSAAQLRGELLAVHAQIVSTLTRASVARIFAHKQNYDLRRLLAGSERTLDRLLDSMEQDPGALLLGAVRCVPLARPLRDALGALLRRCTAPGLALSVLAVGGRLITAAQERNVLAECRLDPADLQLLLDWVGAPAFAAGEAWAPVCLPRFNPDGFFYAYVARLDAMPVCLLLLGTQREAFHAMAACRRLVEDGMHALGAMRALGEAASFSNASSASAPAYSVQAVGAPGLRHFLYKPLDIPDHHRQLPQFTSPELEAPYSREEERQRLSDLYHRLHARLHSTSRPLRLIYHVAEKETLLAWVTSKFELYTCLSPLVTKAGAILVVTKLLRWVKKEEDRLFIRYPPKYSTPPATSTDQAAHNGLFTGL
UniProt Q12986, sequence (Q12986 whole entry, looked up): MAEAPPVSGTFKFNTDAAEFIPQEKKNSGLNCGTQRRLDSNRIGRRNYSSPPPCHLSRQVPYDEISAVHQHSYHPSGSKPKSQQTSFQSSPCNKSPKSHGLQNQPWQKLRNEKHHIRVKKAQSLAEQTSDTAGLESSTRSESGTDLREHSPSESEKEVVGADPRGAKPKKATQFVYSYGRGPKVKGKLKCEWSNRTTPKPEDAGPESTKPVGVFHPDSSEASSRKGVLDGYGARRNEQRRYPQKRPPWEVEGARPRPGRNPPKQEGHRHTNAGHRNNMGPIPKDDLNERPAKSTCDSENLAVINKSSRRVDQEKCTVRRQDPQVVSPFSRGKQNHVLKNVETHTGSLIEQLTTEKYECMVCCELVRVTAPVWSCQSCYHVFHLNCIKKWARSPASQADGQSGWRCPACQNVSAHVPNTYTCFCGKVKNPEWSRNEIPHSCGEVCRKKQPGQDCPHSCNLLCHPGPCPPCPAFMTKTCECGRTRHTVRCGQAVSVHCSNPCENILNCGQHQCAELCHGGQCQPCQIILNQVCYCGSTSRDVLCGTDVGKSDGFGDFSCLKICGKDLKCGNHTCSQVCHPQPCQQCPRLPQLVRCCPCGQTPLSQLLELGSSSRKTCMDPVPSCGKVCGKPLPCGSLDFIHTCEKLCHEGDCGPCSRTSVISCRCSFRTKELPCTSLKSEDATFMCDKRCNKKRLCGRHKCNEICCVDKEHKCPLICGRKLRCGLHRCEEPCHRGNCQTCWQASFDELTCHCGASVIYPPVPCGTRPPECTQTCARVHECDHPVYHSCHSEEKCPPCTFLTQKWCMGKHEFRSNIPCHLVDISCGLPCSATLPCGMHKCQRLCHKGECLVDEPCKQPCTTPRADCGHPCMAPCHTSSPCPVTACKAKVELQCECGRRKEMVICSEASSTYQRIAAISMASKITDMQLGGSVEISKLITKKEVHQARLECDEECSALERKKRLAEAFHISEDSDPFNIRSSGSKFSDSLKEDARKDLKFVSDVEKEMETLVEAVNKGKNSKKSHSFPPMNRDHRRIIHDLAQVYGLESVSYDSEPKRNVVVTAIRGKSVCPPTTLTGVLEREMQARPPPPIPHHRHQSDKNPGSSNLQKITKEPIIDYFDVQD
UniProt Q9BV86, sequence (Q9BV86 whole entry, looked up): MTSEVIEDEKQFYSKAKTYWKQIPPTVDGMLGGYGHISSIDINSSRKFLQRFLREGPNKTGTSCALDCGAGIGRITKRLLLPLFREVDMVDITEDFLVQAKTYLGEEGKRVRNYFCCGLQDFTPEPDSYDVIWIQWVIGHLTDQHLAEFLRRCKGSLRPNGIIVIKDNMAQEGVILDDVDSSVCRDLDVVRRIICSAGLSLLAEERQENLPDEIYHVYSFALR
UniProt Q9NXX6, sequence (Q9NXX6 whole entry, looked up): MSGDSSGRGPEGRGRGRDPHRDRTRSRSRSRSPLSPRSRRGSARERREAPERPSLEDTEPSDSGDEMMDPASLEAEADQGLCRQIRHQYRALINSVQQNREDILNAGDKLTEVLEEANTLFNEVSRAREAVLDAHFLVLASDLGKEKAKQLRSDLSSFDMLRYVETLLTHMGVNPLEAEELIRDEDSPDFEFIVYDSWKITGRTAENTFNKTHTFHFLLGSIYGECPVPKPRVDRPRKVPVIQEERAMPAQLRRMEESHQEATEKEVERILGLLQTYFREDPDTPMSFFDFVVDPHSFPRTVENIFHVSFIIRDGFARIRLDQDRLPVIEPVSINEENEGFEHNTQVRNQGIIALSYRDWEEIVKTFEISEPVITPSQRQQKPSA
UniProt Q86WC4, sequence (Q86WC4 whole entry, looked up): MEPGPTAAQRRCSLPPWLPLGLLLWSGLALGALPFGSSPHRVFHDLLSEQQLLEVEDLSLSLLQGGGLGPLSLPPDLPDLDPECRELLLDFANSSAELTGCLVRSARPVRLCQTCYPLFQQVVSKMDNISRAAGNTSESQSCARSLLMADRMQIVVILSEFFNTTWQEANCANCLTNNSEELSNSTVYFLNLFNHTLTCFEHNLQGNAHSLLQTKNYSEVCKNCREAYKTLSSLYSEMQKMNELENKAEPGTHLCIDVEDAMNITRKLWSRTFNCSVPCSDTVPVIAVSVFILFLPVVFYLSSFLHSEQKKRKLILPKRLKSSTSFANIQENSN
UniProt O43181, sequence (O43181 whole entry, looked up): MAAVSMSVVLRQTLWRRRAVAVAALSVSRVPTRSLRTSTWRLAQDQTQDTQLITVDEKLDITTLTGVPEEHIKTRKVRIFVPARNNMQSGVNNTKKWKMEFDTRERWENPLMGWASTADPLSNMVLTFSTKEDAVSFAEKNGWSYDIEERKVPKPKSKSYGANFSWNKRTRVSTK
UniProt O14950, sequence (O14950 whole entry, looked up): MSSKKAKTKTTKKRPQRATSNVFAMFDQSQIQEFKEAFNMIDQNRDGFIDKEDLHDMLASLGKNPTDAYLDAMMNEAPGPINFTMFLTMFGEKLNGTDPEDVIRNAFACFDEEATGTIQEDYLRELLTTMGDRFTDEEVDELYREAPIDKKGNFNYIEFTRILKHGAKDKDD

Target	log2 fold change [1]	log2 fold change [2]	log2 fold change [3]	log2 fold change [4]	log2 fold change (Nexturastat A)	log2 fold change (vemurafenib)	log2 fold change [5]	log2 fold change [6]	log2 fold change (givinostat)	log2 fold change (barasertib)	log2 fold change [7]	log2 fold change (volasertib)	log2 fold change [8]	log2 fold change (epoxomicin)	log2 fold change [9]	log2 fold change [10]	log2 fold change [11]	log2 fold change (rosiglitazone)	log2 fold change [12]	log2 fold change [13]
NTMT1 (UniProt Q9BV86)	0.05	0.037	-0.003	-0.034	-0.042	0.062	0.012	-0.073	-0.066	0.019	-0.047	-0.004	0.051	0.092	0.005	-0.141	0.081	-0.022	-0.037	0.099
NDUFS8 (UniProt O00217)	0.02	0	0.03	0.018	-0.136	0.02	-0.006	-0.092	-0.014	-0.004	-0.103	-0.097	-0.005	0.039	-0.003	-0.043	0	0.039	-0.069	-0.41 (active)
NDUFB8 (UniProt O95169)	0.01	-0.068	0.023	0.024	0.045	0.099	-0.04	-0.025	-0.048	0.023	0.008	-0.016	-0.036	0.074	0.041	0.055	0.016	0.025	0	0.097
NISCH (UniProt Q9Y2I1)	0.009	-0.07	-0.054	-0.018	0.094	0.055	0.116	-0.077	0.032	0.075	-0.349	-0.487 (active)	0.025	0.05	-0.252	-0.121	0.02	0.103	0.086	-0.518 (active)
MRPS17 (UniProt Q9Y2R5)	0.055	-0.095	-0.014	0.008	0.085	0.084	0.031	0.095	-0.103	0.01	-0.111	-0.018	0.022	-0.043	-0.059	0.043	0.069	0.057	0.022	-0.016
MYL12B (UniProt O14950)	0.005	-0.015	0.014	0.007	-0.005	0.039	0.054	0.136	-0.023	0.014	-0.053	-0.085	0.06	0.052	-0.06	-0.064	0.031	-0.025	-0.078	0.01
NOP53 (UniProt Q9NZM5)	-0.052	0.005	-0.073	-0.163	0.264	-0.154	-0.147	0.204	0.048	-0.105	0.174	0.393	-0.014	-0.009	-0.132	0.013	-0.111	-0.053	0.516	0.599
NSMCE4A (UniProt Q9NXX6)	0	0.022	-0.035	-0.053	0.037	0.088	-0.041	-0.016	-0.072	0.196	0.069	0.053	0.103	-0.02	0.112	-0.251	-0.13	0.057	-0.33	-0.009
MRPL50 (UniProt Q8N5N7)	-0.09	-0.04	0.175	-0.031	0.208	0.034	0.244	-0.058	0.05	-0.057	0.026	-0.029	-0.063	0.094	-0.005	-0.044	0.037	-0.015	-0.043	0.308
MINK1 (UniProt Q8N4C8)	-0.04	0.038	-0.003	0.029	-0.007	-0.004	0.024	0.003	-0.007	-0.016	-0.01	-0.149	0.056	-0.009	-0.011	-0.069	-0.035	0.011	-0.004	-0.137
MON1B (UniProt Q7L1V2)	0.064	-0.003	0.071	0.019	-0.058	-0.005	0.032	-0.036	0.024	0.005	-0.002	-0.183	-0.021	-0.028	-0.025	0.013	-0.024	0.016	-0.011	-0.377 (active)
NFX1 (UniProt Q12986)	-0.113	0.051	-0.082	0.004	0.287	0.148	-0.032	0.17	0	-0.125	0.029	0.15	-0.001	-0.144	0.029	0.232	-0.216	0.138	0.128	0.197
NDUFA12 (UniProt Q9UI09)	0.022	-0.1	0.014	-0.028	-0.027	0.039	0.03	-0.044	0.114	0.056	-0.135	-0.244	0.081	0.046	-0.063	-0.173	0.119	0.082	-0.054	-0.632 (active)
OSTM1 (UniProt Q86WC4)	-0.051	-0.047	0	0.056	-0.033	0.017	0.093	-0.03	0.146	-0.023	-0.216	-0.169	0.058	0.107	-0.12	-0.215	-0.072	0.004	0.035	-0.064
NDUFS4 (UniProt O43181)	0.03	0.024	-0.069	-0.033	0.032	-0.061	-0.06	-0.033	-0.083	-0.062	0.052	0.074	-0.037	-0.025	-0.007	0.071	-0.079	-0.046	0.033	-0.013
NOLC1 isoform 2 (UniProt Q14978)	-0.074	-0.004	-0.082	-0.051	0.018	-0.088	-0.032	0.104	0.143	-0.033	-0.155	-0.024	-0.051	-0.06	-0.015	0.047	-0.048	-0.018	0.026	-0.112
